Common to all, as to conditions: mRNA level, 48 h; actives raise or lower the signal
Read-out in assay [1]: Caspase-3 (Homo sapiens) (UniProt P42574)
Briefly: LTEA_HepaRG_CASP3: Life Technologies and Expression Analysis (LTEA) Assay for cysteine-aspartic acid protease (CASP3) using HepaRG (AID 2283477). Put shortly: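 Transcript-level assay: CASP3 mRNA in human HepaRG after 48 h treatment, eight half-log concentrations from 100 uM in 0.5% DMSO, quantified by qRT-PCR.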

Read-out in assay [2]: Cytochrome P450 (CYP24A1), CYP24A1 (gene 1591)
Briefly: LTEA_HepaRG_CYP24A1: Life Technologies and Expression Analysis (LTEA) Assay for Cytochrome P450 (CYP24A1) using HepaRG (AID 2283478). Put shortly: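 Gene expression of CYP24A1 by TaqMan qRT-PCR in HepaRG after 48 h treatment, highest concentration 100 uM; activity fitted in both directions relative to DMSO vehicle.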

Read-out in assay [3]: Cytochrome P450 (CYP1A2), CYP1A2 (gene 1544)
Briefly: LTEA_HepaRG_CYP1A2: Life Technologies and Expression Analysis (LTEA) Assay for Cytochrome P450 (CYP1A2) using HepaRG (AID 2283479). The gist of the method: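 In duplicate wells, HepaRG cultures maintained in 0.5% DMSO were treated 48 h across an 8-point, half-log series topping at 100 uM; phenobarbital (1 mM) served as induction control. Expression was read by qRT-PCR.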

Read-out in assay [4]: cysteine-aspartic acid protease (CASP8), CASP8 (gene 841)
Nature of the assay: LTEA_HepaRG_CASP8: Life Technologies and Expression Analysis (LTEA) Assay for cysteine-aspartic acid protease (CASP8) using HepaRG (AID 2283480). The gist of the method: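 Differentiated HepaRG cells in serum-free induction medium, 48 h exposure, eight-point half-log series from 100 uM in 0.5% DMSO, duplicates. CASP8 mRNA by qRT-PCR, normalized to ACTB, GAPDH, POLR2A; bidirectional fit versus DMSO.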

Read-out in assay [5]: Cytochrome P450 (CYP2B6), CYP2B6 (gene 1555)
Briefly: LTEA_HepaRG_CYP2B6: Life Technologies and Expression Analysis (LTEA) Assay for Cytochrome P450 (CYP2B6) using HepaRG (AID 2283481). The gist of the method: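 Human HepaRG, 48 h dosing, 0.5% DMSO vehicle, top dose 100 uM. CYP2B6 transcript by qRT-PCR, housekeeping-normalized, bidirectional curve fit.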

Read-out in assay [6]: Cytochrome P450 2C19 (Homo sapiens) (UniProt P33261)
Briefly: LTEA_HepaRG_CYP2C19: Life Technologies and Expression Analysis (LTEA) Assay for CYP2C19 using HepaRG (AID 2283482). The gist of the method: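 Endpoint: CYP2C19 mRNA change, bidirectional fit vs 0.5% DMSO. Cells: HepaRG, 48 h exposure, eight-point series topping at 100 uM. Quantitation: qRT-PCR normalized to ACTB, GAPDH, POLR2A.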

Read-out in assay [7]: CYP2C8 (gene 1558)
Nature of the assay: LTEA_HepaRG_CYP2C8: Life Technologies and Expression Analysis (LTEA) Assay for CYP2C8 using HepaRG (AID 2283483). The gist of the method:
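Differentiated HepaRG cells in serum-free induction medium exposed 48 h in duplicate to 8 half-log concentrations from 100 uM in 0.5% DMSO. CYP2C8 mRNA by qRT-PCR normalized to ACTB, GAPDH, POLR2A; bidirectional fit versus DMSO.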

Read-out in assay [8]: CYP2C9 (gene 1559)
Nature of the assay: LTEA_HepaRG_CYP2C9: Life Technologies and Expression Analysis (LTEA) Assay for CYP2C9 using HepaRG (AID 2283484). Put shortly:
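Differentiated human HepaRG cells in serum-free induction medium were exposed 48 h to chemicals in 8-point half-log series from 100 uM (0.5% DMSO), in duplicate. CYP2C9 mRNA was measured by qRT-PCR, normalized to ACTB/GAPDH/POLR2A, with bidirectional fitting versus DMSO.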

Read-out in assay [9]: CYP2E1 (gene 1571)
Briefly: LTEA_HepaRG_CYP2E1: Life Technologies and Expression Analysis (LTEA) Assay for CYP2E1 using HepaRG (AID 2283485). The gist of the method: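 Differentiated HepaRG cells were treated in duplicate for 48 h with chemicals in 0.5% DMSO, from 100 uM downward in half-log dilutions. RNA was then analysed by qRT-PCR for CYP2E1 induction or loss.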

Read-out in assay [10]: CYP4A11 (gene 1579)
Nature of the assay: LTEA_HepaRG_CYP4A11: Life Technologies and Expression Analysis (LTEA) Assay for CYP4A11 using HepaRG (AID 2283486). The gist of the method: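 Human hepatic HepaRG cultures receive duplicate 48 h exposures across a concentration-response series topping at 100 uM. Expression changes in CYP4A11 are measured by qRT-PCR relative to DMSO controls.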

Read-out in assay [11]: Cytochrome P450 3A4 (Homo sapiens) (UniProt P08684)
Nature of the assay: LTEA_HepaRG_CYP3A4: Life Technologies and Expression Analysis (LTEA) Assay for CYP3A4 using HepaRG (AID 2283487). Put shortly: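 HepaRG, 48 h exposure, 8-pt CRC from 100 uM (half-log), 0.5% DMSO, duplicates; serum-free induction medium. Readout: CYP3A4 mRNA, qRT-PCR, ACTB/GAPDH/POLR2A normalization. Bidirectional fit vs DMSO.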

Read-out in assay [12]: DNA damage-inducible transcript 3 (DDIT3), DDIT3 (gene 1649)
Nature of the assay: LTEA_HepaRG_DDIT3: Life Technologies and Expression Analysis (LTEA) Assay for DNA damage-inducible transcript 3 (DDIT3) using HepaRG (AID 2283488). The gist of the method:
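Changes in DDIT3 transcript, in either direction relative to 0.5% DMSO vehicle, were quantified by TaqMan qRT-PCR after 48 h chemical exposure of HepaRG cells at 8 concentrations, maximum 100 uM.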

Read-out in assay [13]: Pro-epidermal growth factor (Homo sapiens) (UniProt P01133)
Nature of the assay: LTEA_HepaRG_EGF: Life Technologies and Expression Analysis (LTEA) Assay for Epidermal growth factor (EGF) using HepaRG (AID 2283489). The gist of the method: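 Concentration-response mRNA assay: HepaRG cells dosed 48 h (max 100 uM, 0.5% DMSO), EGF measured by qRT-PCR and normalized to ACTB/GAPDH/POLR2A.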

Read-out in assay [14]: Early growth response protein 1 (EGR1) transcription factor, EGR1 (gene 1958)
Briefly: LTEA_HepaRG_EGR1: Life Technologies and Expression Analysis (LTEA) Assay for Early growth response protein 1 (EGR1) transcription factor using HepaRG (AID 2283490). Put shortly:
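Differentiated HepaRG cells in serum-free induction medium exposed 48 hours, duplicate, to 8 half-log concentrations up to 100 uM in 0.5% DMSO. EGR1 mRNA measured by TaqMan qRT-PCR, normalized to ACTB, GAPDH, POLR2A; bidirectional fit versus DMSO.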

Read-out in assay [15]: Cytochrome P450 3A7 (Homo sapiens) (UniProt P24462)
Nature of the assay: LTEA_HepaRG_CYP3A7: Life Technologies and Expression Analysis (LTEA) Assay for CYP3A7 using HepaRG (AID 2283492). The gist of the method:
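qRT-PCR of CYP3A7 in HepaRG lysates after 48 h treatment; concentration-response (8 points, max 100 uM) analysed bidirectionally relative to 0.5% DMSO controls.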

Read-out in assay [16]: CYP3A5 (gene 1577)
Nature of the assay: LTEA_HepaRG_CYP3A5: Life Technologies and Expression Analysis (LTEA) Assay for CYP3A5 using HepaRG (AID 2283493). The gist of the method: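 mRNA induction or loss of CYP3A5 assessed in HepaRG after 48 h dosing, 100 uM top concentration, duplicate wells; TaqMan qRT-PCR with ACTB, GAPDH, POLR2A normalization; 0.5% DMSO as negative control.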

Read-out in assay [17]: Fatty Acid-Binding Protein 1 (FABP1), FABP1 (gene 2168)
Nature of the assay: LTEA_HepaRG_FABP1: Life Technologies and Expression Analysis (LTEA) Assay for Fatty Acid-Binding Protein 1 (FABP1) using HepaRG (AID 2283494). Put shortly:
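Differentiated human HepaRG cells exposed 48 h in serum-free induction medium to eight half-log concentrations up to 100 uM (0.5% DMSO), duplicate. FABP1 mRNA by qRT-PCR, normalised to ACTB, GAPDH, POLR2A; bidirectional fitting against DMSO.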

Read-out in assay [18]: Cytochrome P450 4A22 (Homo sapiens) (UniProt Q5TCH4)
Briefly: LTEA_HepaRG_CYP4A22: Life Technologies and Expression Analysis (LTEA) Assay for Cytochrome P450 4A22 (CYP4A22) using HepaRG (AID 2283495). The gist of the method: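 Concentration-response (8 points, max 100 uM, 0.5% DMSO) in human HepaRG liver cells after 48 h exposure. CYP4A22 mRNA by TaqMan qRT-PCR with housekeeping-gene normalization.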

Read-out in assay [19]: Cytochrome P450 7A1 (Homo sapiens) (UniProt P22680)
Nature of the assay: LTEA_HepaRG_CYP7A1: Life Technologies and Expression Analysis (LTEA) Assay for Cytochrome P450 7A1 (CYP7A1) using HepaRG (AID 2283496). The gist of the method:
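Gene expression endpoint in human HepaRG liver cells treated for 48 h with test chemicals (up to 100 uM, 0.5% DMSO). Values come from bidirectional concentration-response fitting versus DMSO.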

Read-out in assay [20]: Ezrin (EZR), EZR (gene 7430)
Briefly: LTEA_HepaRG_EZR: Life Technologies and Expression Analysis (LTEA) Assay for Ezrin (EZR) using HepaRG (AID 2283491). Put shortly: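 Read-out is EZR transcript level by qRT-PCR, normalized to three housekeeping genes and fitted bidirectionally against the DMSO control. Human HepaRG cells received test chemicals for 48 h at eight half-log concentrations up to 100 uM in 0.5% DMSO.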

Active and inactive are the calls of the source. The calls were made as follows: active = hit-call score of the fitted dose curve at least 0.9, where 1 is the maximum; inactive = score below 0.9.

The AC50 is the midpoint of the concentration-response curve, whichever way the signal moves.

Chain of Caspase-3 (Homo sapiens) (P42574 whole entry, looked up): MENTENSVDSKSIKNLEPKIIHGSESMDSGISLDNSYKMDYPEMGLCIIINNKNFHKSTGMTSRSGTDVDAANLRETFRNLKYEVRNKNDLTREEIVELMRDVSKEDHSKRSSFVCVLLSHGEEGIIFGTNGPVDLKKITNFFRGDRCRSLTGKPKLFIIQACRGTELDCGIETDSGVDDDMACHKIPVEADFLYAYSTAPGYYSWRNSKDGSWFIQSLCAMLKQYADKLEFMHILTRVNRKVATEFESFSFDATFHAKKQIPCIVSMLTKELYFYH
Chain of Cytochrome P450 3A4 (Homo sapiens) (P08684 whole entry, looked up): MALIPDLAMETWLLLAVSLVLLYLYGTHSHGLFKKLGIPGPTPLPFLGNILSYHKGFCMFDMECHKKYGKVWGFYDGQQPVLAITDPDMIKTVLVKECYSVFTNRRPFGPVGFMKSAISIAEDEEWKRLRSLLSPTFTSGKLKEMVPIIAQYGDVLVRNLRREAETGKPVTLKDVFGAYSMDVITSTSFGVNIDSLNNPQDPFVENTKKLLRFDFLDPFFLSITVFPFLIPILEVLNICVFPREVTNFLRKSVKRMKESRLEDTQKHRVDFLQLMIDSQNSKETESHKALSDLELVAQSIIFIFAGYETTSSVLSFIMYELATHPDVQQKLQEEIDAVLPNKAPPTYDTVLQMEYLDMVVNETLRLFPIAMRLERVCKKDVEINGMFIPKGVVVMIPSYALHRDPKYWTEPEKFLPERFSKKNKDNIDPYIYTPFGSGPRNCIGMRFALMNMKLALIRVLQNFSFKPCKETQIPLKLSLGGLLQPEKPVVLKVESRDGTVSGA
Chain of Cytochrome P450 2C19 (Homo sapiens) (P33261 whole entry, looked up): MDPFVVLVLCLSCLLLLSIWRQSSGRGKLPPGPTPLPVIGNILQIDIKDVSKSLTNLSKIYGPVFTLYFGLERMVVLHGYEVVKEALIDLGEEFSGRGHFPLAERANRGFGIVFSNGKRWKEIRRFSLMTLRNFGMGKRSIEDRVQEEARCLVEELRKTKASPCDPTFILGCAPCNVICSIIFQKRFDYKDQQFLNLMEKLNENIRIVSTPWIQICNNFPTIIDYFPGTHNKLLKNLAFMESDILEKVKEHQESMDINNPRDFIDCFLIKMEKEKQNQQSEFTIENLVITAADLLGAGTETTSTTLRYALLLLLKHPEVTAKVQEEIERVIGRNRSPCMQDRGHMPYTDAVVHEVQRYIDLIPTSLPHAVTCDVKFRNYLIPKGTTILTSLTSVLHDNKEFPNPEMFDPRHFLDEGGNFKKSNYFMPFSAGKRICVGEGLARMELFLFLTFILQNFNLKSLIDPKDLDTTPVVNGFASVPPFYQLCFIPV
Chain of Cytochrome P450 3A7 (Homo sapiens) (P24462 whole entry, looked up): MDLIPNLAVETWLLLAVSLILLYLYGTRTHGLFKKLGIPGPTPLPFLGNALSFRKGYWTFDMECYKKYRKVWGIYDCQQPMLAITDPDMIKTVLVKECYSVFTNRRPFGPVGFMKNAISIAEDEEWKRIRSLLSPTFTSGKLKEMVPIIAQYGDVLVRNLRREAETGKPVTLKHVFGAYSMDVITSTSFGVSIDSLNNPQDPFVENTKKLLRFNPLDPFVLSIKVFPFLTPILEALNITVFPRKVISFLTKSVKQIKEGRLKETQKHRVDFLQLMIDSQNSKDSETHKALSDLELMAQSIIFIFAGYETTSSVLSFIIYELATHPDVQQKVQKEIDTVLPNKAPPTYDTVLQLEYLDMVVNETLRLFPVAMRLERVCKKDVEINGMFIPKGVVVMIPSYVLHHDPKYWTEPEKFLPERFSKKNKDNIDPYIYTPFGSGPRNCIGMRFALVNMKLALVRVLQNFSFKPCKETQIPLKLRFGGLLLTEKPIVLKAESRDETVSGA

For `NCC1(Cc2noc(=O)[nH]2)CCCCC1`, the result in [1], in [2], in assay [3], in assay [4], in [5] and in [6] was inactive. For the same molecule, the outcome in assay [7], in assay [8], in assay [9], in assay [10], in assay [11] and in assay [12] was inactive. Besides, the molecule was called inactive in assay [13], in assay [14], in assay [15], in assay [16], in [17] and in assay [18]. For the same molecule, the outcome in assay [19] was inactive.
As to `CCCCCCCCCCCC(=O)OC`, the molecule was classed as inactive in assay [1], in assay [4], in assay [5], in assay [6], in assay [7] and in assay [8]. Moreover, the call in assay [9], in [10], in [11], in assay [12], in assay [13] and in assay [14] was inactive. Also, the molecule was classed as inactive in [20], in [15], in [16], in assay [17], in assay [18] and in [19]. Besides, in assay [3], the AC50 was 66.9 µM (active).
As for `CN1CCCC1=O`, the outcome in [1], in assay [2], in [4], in [5], in [6] and in [7] was inactive. The molecule was called inactive in assay [9], in assay [10], in assay [11], in assay [12], in [13] and in [14]. Also, the outcome in assay [15], in [16], in assay [17], in [18] and in [19] was inactive. Moreover, the AC50 in assay [3] was 31.5 µM (active).
For the molecule `CC(CO)OC(C)CO` (stereo not given) (tested in a mixture with another compound), the molecule was called inactive in assay [1], in assay [2], in [3], in [4], in assay [5] and in assay [6]. The molecule was called inactive in assay [7], in [8], in assay [9], in [10], in assay [11] and in [12]. For the same molecule, the result in assay [13], in assay [14], in assay [15], in [16], in assay [17] and in assay [18] was inactive. The molecule was classed as inactive in [19].

The values above are taken from PubChem BioAssay (EPA / NIEHS).
